Compound activity from PubChem BioAssay.
CYP2C9 inh: blockers of cytochrome P450 2C9 activity – biochemical, luminescence, ADME assay, primary screen. inhibition, % at 5 µM. CYP2C9 Supersomes, luciferin-H conversion. 96,000 compounds, 20% hits. AID 777, 2007;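 active = blocking of liver enzyme CYP2C9 beyond about 50% at 5 µM, limit read from the data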
CYP2C19 inhib: blockers of cytochrome P450 2C19 activity – biochemical, luminescence, ADME assay, primary screen; P33261; CYP2C19 Supersomes, luciferin-H EGE luminescence, 30 min; inhibition, % at 5 µM; 96,000 compounds, 21% hits;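 active = CYP2C19 inhibition above a set limit at 5 µM in the primary screen, cut at about 50% in these data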
PLAP act: PLAP enzyme activators, biochemical, luminescence, HTS | activation fold at 20 µM | Alkaline phosphatase, placental type (Homo sapiens), P05187 | AID 696, 2007 | purified PLAP enzyme, luminescent substrate read-out; active compounds read high | 96,000 compounds, 1.2% hits; in the data active = activation fold above about 2
Target sequence (P05187 whole entry, looked up): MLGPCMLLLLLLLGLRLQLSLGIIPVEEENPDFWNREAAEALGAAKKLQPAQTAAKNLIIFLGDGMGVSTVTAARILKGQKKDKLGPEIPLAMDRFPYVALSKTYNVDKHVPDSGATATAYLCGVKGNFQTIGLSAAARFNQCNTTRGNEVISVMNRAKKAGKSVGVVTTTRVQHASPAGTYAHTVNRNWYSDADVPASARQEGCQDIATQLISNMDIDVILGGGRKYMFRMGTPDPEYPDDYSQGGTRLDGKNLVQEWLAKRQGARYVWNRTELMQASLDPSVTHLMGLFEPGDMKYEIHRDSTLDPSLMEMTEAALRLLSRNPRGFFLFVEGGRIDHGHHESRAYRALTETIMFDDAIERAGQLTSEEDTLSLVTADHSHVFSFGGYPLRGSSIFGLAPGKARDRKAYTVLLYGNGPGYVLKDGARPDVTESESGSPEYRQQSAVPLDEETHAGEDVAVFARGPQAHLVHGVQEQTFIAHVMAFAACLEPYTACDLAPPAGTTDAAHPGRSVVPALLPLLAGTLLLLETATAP
CYP2C9 act: human CYP2C9 activators, primary screen, biochemical, luminescence. AID 1024, 2008. activation factor at 5 µM. 96,000 compounds, 1.4% hits. recombinant CYP2C9, luciferin-H conversion; active compounds read high; factor 1 = untreated enzyme, 0 = blocked. Cytochrome P450 2C9 (Homo sapiens), P11712;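 active = activation factor of 2 or more for CYP2C9 at a 5 µM dose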
CYP2C19 act: human CYP2C19 activators, primary screen, biochemical, luminescence; 96,000 tested, under 10 active; recombinant CYP2C19, luciferin-H EGE luminescence; active compounds read high; 0 = fully inhibited enzyme, 1 = untreated enzyme; AID 1025, 2008; activation factor at 5 µM; Cytochrome P450 2C19 (Homo sapiens), P33261;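 active = activation factor of at least 2 at 5 µM in the primary screen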
Hits are given with their value. A selection: hits, their analogues and other compounds. The true share with any hit is near 31%.

What do the screens show for `O=C1c2ccccc2C(=O)N1CCSc1nnc(-c2ccco2)n1Cc1ccccc1`?
CYP2C9 inh: 65.1; CYP2C19 inhib: 97.2; PLAP act: inactive; CYP2C9 act: inactive; CYP2C19 act: inactive

Results for Cc1ccc(CSc2nc3ncccc3[nH]2)cc1 ?
CYP2C9 inh: 56; CYP2C19 inhib: 76; PLAP act: inactive; CYP2C9 act: inactive; CYP2C19 act: inactive

What do the screens show for `CCN(CC)S(=O)(=O)c1ccc2nc(NC(=O)c3cccs3)sc2c1`?
CYP2C9 inh: 62; CYP2C19 inhib: inactive; PLAP act: inactive; CYP2C9 act: inactive; CYP2C19 act: inactive

What do the screens show for `O=C1COc2ccccc2N1Cc1ccccc1Cl`?
CYP2C9 inh: inactive; CYP2C19 inhib: 80; PLAP act: inactive; CYP2C9 act: inactive; CYP2C19 act: inactive

Results for Cc1cc(NC(=O)c2cc(-c3ccccc3)on2)n(-c2ccccc2)n1 ?
CYP2C9 inh: inactive; CYP2C19 inhib: inactive; PLAP act: inactive; CYP2C9 act: inactive; CYP2C19 act: inactive

Results for O=C(c1ccc(S(=O)(=O)N2CCC(c3nc4ccccc4s3)CC2)cc1)N1CCOCC1 ?
CYP2C9 inh: inactive; CYP2C19 inhib: inactive; PLAP act: inactive; CYP2C9 act: inactive; CYP2C19 act: inactive

Results for CCOC(=O)c1ccc(NS(=O)(=O)c2ccc(SC)cc2)cc1 ?
CYP2C9 inh: inactive; CYP2C19 inhib: inactive; PLAP act: inactive; CYP2C9 act: inactive; CYP2C19 act: inactive

Results for COC(=O)COc1cccc2c(=O)n(CC(=O)N3CCCc4ccccc43)ccc12 ?
CYP2C9 inh: inactive; CYP2C19 inhib: inactive; PLAP act: inactive; CYP2C9 act: inactive; CYP2C19 act: inactive

What do the screens show for `COc1ccc(-c2cc(-c3ccccc3O)[nH]n2)cc1OC`?
CYP2C9 inh: inactive; CYP2C19 inhib: inactive; PLAP act: 2.8; CYP2C9 act: inactive; CYP2C19 act: inactive

What do the screens show for `C=C1c2ccccc2NC(=O)N1c1ccc(C)cc1`?
CYP2C9 inh: inactive; CYP2C19 inhib: inactive; PLAP act: inactive; CYP2C9 act: inactive; CYP2C19 act: inactive

What do the screens show for `Cc1ccccc1C(O)c1ccccn1` (configuration not stated)?
CYP2C9 inh: inactive; CYP2C19 inhib: inactive; PLAP act: inactive; CYP2C9 act: inactive; CYP2C19 act: inactive

How did Cc1ccc(NC(=O)c2ccco2)c(NC(=O)Cc2cccs2)c1 do in these assays?
CYP2C9 inh: inactive; CYP2C19 inhib: inactive; PLAP act: inactive; CYP2C9 act: inactive; CYP2C19 act: inactive

Results for COc1ccccc1-c1cc(C(=O)N2CCN(c3ccc(F)cc3)CC2)no1 ?
CYP2C9 inh: inactive; CYP2C19 inhib: inactive; PLAP act: inactive; CYP2C9 act: inactive; CYP2C19 act: inactive

Results for COc1ccc(CNC(=O)C2CCCN(S(=O)(=O)c3cc(C)ccc3OC)C2)cc1 (configuration not stated) ?
CYP2C9 inh: inactive; CYP2C19 inhib: inactive; PLAP act: inactive; CYP2C9 act: inactive; CYP2C19 act: inactive

How did COc1ccc(C(=O)/C=C/Nc2cc(C)on2)cc1 do in these assays?
CYP2C9 inh: inactive; CYP2C19 inhib: 57.5; PLAP act: inactive; CYP2C9 act: inactive; CYP2C19 act: inactive

Results for CCCCNC(=O)C1CC(c2cccc([N+](=O)[O-])c2)=NO1 (configuration not stated) ?
CYP2C9 inh: inactive; CYP2C19 inhib: inactive; PLAP act: inactive; CYP2C9 act: 2; CYP2C19 act: inactive

What do the screens show for `Cc1ccc(S(=O)(=O)N2CCN(C(=O)CN3CCOCC3)C2c2ccccc2)cc1` (configuration not stated)?
CYP2C9 inh: inactive; CYP2C19 inhib: inactive; PLAP act: inactive; CYP2C9 act: inactive; CYP2C19 act: inactive

How did CC(C)CC(OC(=O)c1ccco1)C(=O)NC1CCCCC1 (configuration not stated) do in these assays?
CYP2C9 inh: 87; CYP2C19 inhib: 83; PLAP act: inactive; CYP2C9 act: inactive; CYP2C19 act: inactive

How did N/C(CN1CCCC1=O)=N\OC(=O)c1ccccc1Cl do in these assays?
CYP2C9 inh: inactive; CYP2C19 inhib: inactive; PLAP act: inactive; CYP2C9 act: inactive; CYP2C19 act: inactive
